Source: PubChem BioAssay
DRD3 antagonist – D3 dopamine receptor (human) antagonism. D3R cells, DiscoveRx beta-arrestin luminescence, antagonist mode; active compounds read low. max response, negative = inhibition, %. 2.5% of 360,000 active; in the data active = max response below about -50%; inconclusive = no clear call, values can overlap the other calls
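Cells plated overnight at 1500 cells/well, then exposed to library compounds with dopamine controls for 90 minutes at 37 degrees C. DiscoveRx reagent added for 30–60 minutes at room temperature; luminescence read, quantitative HTS format.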
D1 antagonist – human D1 dopamine receptor antagonism. P21728. HEK293 TREx D1 cells, calcium flux, dopamine EC80; active compounds read low. activity change, negative = inhibition, % at 10 µM. 3.2% of 360,000 active. AID 504652; in the data active = activity change below about -30%
Target sequence (P21728 whole entry, looked up): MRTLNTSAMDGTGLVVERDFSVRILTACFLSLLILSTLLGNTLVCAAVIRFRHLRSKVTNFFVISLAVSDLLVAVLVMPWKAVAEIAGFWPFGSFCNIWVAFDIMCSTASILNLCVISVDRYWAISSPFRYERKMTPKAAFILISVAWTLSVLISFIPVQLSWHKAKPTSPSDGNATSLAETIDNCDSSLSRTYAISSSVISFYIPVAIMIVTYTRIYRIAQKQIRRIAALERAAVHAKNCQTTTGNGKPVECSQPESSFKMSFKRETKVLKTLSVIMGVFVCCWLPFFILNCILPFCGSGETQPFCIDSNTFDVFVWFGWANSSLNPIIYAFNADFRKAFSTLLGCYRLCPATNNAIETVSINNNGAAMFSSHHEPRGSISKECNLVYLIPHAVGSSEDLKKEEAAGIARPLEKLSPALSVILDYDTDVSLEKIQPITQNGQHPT
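HEK293 T-REx cells expressing inducible, force-coupled D1 receptor; no-wash Ca dye, 30–90 min RT. Cmpd → 180 s read at 1 Hz → EC80 DA → 180 s read.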
D1 ag – human D1 receptor agonism; HEK293 T-REx D1 cells, calcium flux, agonist mode; AID 504660; 1% of 360,000 active; activation, % at 2 µM; P21728; in the data active = activation above about 30%
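Agonism was scored from calcium flux recorded over 180 s (1 read/s) after pintool compound addition, following a 10-cycle baseline. Cells were inducible force-coupled HEK293 TREx D1, plated overnight at 30 C and loaded with no-wash calcium dye.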
D3 ag – agonists of human D3 dopamine receptor | P35462 | D3R DiscoveRx beta-arrestin cells, luminescence, 90 min | max activation, % | 0.58% of 410,000 active; in the data active = max activation above about 30%
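Agonist-mode cell screen: cells plated at 1500/well and incubated overnight at 37 °C, then exposed to library compounds for 90 min at 37 °C. Detection reagent was added for 30–60 min at room temperature, and luminescence was read.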
D1 potentiator – human D1 dopamine receptor positive modulation. 0.036% of 360,000 active. potentiation, % at 10 µM. HEK293 TREx D1 cells, calcium flux, dopamine EC20 potentiation. AID 504651; in the data active = potentiation above about 30%
Each line names hits and unclear results; the compound was inactive in the other large screens; ! = a repeat was not active. Only some compounds are listed: those with a hit (about 6% of all), similar ones and a draw of the others.

C/C(=C\c1ccccc1)CN1CCN(c2ccccc2)CC1	DRD3 antagonist -108.7, D1 antagonist -38.1
NC(=Nc1ccc(Cl)cc1)c1ccccc1	D1 antagonist -53, D1 ag 71
CCOC(=O)C1CCCN(C/C=C/c2ccccc2[N+](=O)[O-])C1 (centres undefined)	DRD3 antagonist -64
O=C(O)c1ccc(NC(=O)c2cn(-c3ccccc3)nc2-c2ccc(F)cc2)cc1	none
Cc1ccc(-n2ncc3c(NCCO)ncnc32)cc1Cl	D1 antagonist -39.3 (no result: DRD3 antagonist)
COc1ccc(CCNc2oc(Cc3cccc4ccccc34)nc2C#N)cc1OC	DRD3 antagonist -60
O=CNC1CCCc2c1[nH]c1ccc(Cl)cc21 (centres undefined)	D1 antagonist -37.2
COc1cccc(C2=CC(c3ccc(OC)c(OC)c3OC)n3ncnc3N2)c1 (centres undefined)	none (no result: DRD3 antagonist)
COc1cc(/C=C(/C#N)C(=O)Nc2ccc(C)cc2)ccc1Oc1nc(Cl)ncc1F	D1 antagonist -30.5
CCN(CC)c1ccc(NC(=O)C2COc3ccc(OC)cc3C2)c(C)c1 (centres undefined)	none (no result: DRD3 antagonist)
CCN1C(=O)[C@@H]2[C@H](C1=O)[C@@H]1C(=O)Nc3ccccc3C(=O)N1[C@@H]2c1cccc(OC)c1	none
CCOC(=O)c1cnc(-n2nc(C)cc2C)nc1N(CC)CC	DRD3 antagonist -59
COc1ccc(CCNC(=O)c2cnc3sc(N4CCCC4)nn3c2=O)cc1OC	none (no result: DRD3 antagonist)
O=c1oc(-c2ccco2)nc2ccccc12	DRD3 antagonist -57, D1 antagonist -39
CCCc1ccc(C(=O)NNC(=O)c2ccc(Br)cc2)cc1	none
O=C(Cn1nc2c(cc1=O)CCCC2)Nc1ccccc1C(F)(F)F	none (no result: DRD3 antagonist)
Cc1cccc(NC(=O)Cn2c(=O)n(Cc3ccccc3)c(=O)c3oc4ccccc4c32)c1C	none (no result: DRD3 antagonist)
COCC(=O)NC1CC2CCCC(C1)N2Cc1ccccc1 (centres undefined)	DRD3 antagonist -77
O=C(CSc1nnnn1-c1cccc(Cl)c1)Nc1ccc2c(c1)CCC2	none (no result: DRD3 antagonist, D3 ag)
O=C(CCN1C(=O)C2C3C=CC(C4CC34)C2C1=O)Oc1cccc2cccnc12 (centres undefined)	DRD3 antagonist -68
OC(c1ccc(F)cc1)c1nc(-c2cncnc2)cs1 (centres undefined)	none (no result: D1 antagonist, D1 ag, D1 potentiator)
Cc1cc(=O)n(Cc2cccc(Cl)c2)c2c1c(C)nn2-c1ccccc1	none (no result: DRD3 antagonist)
CCN1CCN(C(=O)C2CCN(Cc3nc(-c4cccc(Cl)c4)oc3C)CC2)CC1	DRD3 antagonist -74
Cc1ccc(CNC(=O)CCSCc2cnn(-c3ccccc3)c2-n2cccc2)cc1	D1 antagonist -34.0 (no result: DRD3 antagonist)
Cc1ccc2nc(/C(C#N)=C/c3ccc(-c4ccccc4C(=O)O)o3)[nH]c2c1	D1 ag 49
COc1ccc(-c2nc(CN3CCC(C(=O)NCCCN4CCN(c5ccccc5F)CC4)CC3)c(C)o2)cc1OC	none (no result: DRD3 antagonist)
Cc1ccc(Oc2ccccc2NC(=O)CSCC(=O)Nc2cc(C)on2)cc1	none
NC(=O)c1c(NC(=O)c2nc(SCc3ccccc3F)ncc2Cl)sc2c1CCCC2	none (no result: DRD3 antagonist)
CC(=O)Nc1c(C(=O)Nc2cccc(C)c2)nnn1-c1ccc(C)cc1	D1 antagonist -34 (no result: DRD3 antagonist)
COC(=O)c1ccccc1NC(=O)NCc1ccc2c(c1)CCN2C(=O)c1ccccc1	none (no result: DRD3 antagonist)
O=C(N/N=C/c1cc2c(cc1Br)OCO2)c1cc2ccccc2o1	DRD3 antagonist -107
Cc1cc2c(c(=O)o1)C1O[C@](c3ccsc3)(Cc3ccccc31)O2	none (no result: DRD3 antagonist, D3 ag)
COc1ccc(OC2CCN(S(=O)(=O)c3ccc(OC)cc3)CC2)cc1	D1 antagonist -36!, D1 ag 35
O=C(N/N=C(\c1ccccc1)c1ccccn1)c1cccc([N+](=O)[O-])c1	DRD3 antagonist -74
COc1ccc(/C=C2\N=C(SC)N(c3ccccc3OC)C2=O)cc1	D1 antagonist -34
Cn1nnnc1Sc1ncnc2scc(-c3ccccc3C(F)(F)F)c12	D1 antagonist -36! (no result: DRD3 antagonist, D3 ag)
O=C(CCC(=O)Nc1cc(C(F)(F)F)ccc1Cl)N/N=C\c1cc([N+](=O)[O-])ccc1O	DRD3 antagonist -70
COc1ccc(OCC(=O)N2CCN(c3cccc(Cl)c3)CC2)cc1	none
CC1CCN(C(=O)Cn2c(=O)oc3ccccc32)CC1	none
Cc1ccc(S(=O)(=O)N2CCCc3cc(NC(=O)c4ccc(C(F)(F)F)cc4)ccc32)cc1	none (no result: DRD3 antagonist)
CN1C(=O)C[C@@H](C(=O)N[C@@H](Cc2cnc[nH]2)C(=O)N2CCC[C@H]2C(N)=O)NC1=O	none (no result: DRD3 antagonist, D1 antagonist, D1 ag, D1 potentiator)
CCOC(=O)c1c(NC(=O)CCCOc2ccc(C(C)(C)C)cc2)sc2c1CCCC2	none (no result: DRD3 antagonist)
CCOC(=O)c1c(C)[nH]c(C(=O)OCC(=O)N(C)C2CCS(=O)(=O)C2)c1C (centres undefined)	none (no result: D1 antagonist)
Nc1c(CC(=O)O)cccc1C(=O)c1ccccc1	D3 ag 42.4! (no result: DRD3 antagonist, D1 antagonist, D1 ag, D1 potentiator)
Cc1noc(C)c1COC(=O)c1cnc(Cl)c(Cl)c1	D1 antagonist -42.4
CCN1CCN(c2ccc(NC(=O)Cc3ccccc3)cc2)CC1	D1 antagonist -62
COc1ccccc1CNC(=O)CN1C(=O)CCc2cc(S(=O)(=O)N3CCCCC3)ccc21	D1 antagonist -56 (no result: DRD3 antagonist)
Cc1ccc(NC(=O)CSc2nc3c(sc4ccccc43)c(=O)n2CCCC(=O)NC2CCCC2)cc1C	none (no result: DRD3 antagonist)
CCOc1ccc(S(=O)(=O)c2cn(Cc3ccc(C)cc3)c3ccc(OC)cc3c2=O)cc1	none (no result: DRD3 antagonist)
O=C(CSc1cn(CCNC(=O)c2c(F)cccc2F)c2ccccc12)Nc1ccc2c(c1)OCCO2	none (no result: DRD3 antagonist)
Cc1ccc(S(=O)(=O)N2CCOCC2)cc1C(=O)OCc1nnc(-c2ccccc2)o1	none
Cc1ccc(NC(=O)c2sc3nc(-c4cccs4)ccc3c2N)cc1F	none (no result: DRD3 antagonist)
CCCN1CCC(NCc2cn(C)nc2-c2ccc(Oc3ccccc3)cc2)CC1	D1 ag 30
CCCCCn1c(=N)n(CC(O)COc2ccccc2OC)c2ccccc21 (centres undefined)	DRD3 antagonist inconclusive
CC(=O)c1c(C)[nH]c(C(=O)COC(=O)c2ccc(C)s2)c1C	D3 ag 39 (no result: D1 antagonist, D1 ag, D1 potentiator)
O=S(=O)(Nc1ccc2c(c1)OCO2)c1cccc(Br)c1	D1 antagonist -34
CN(CC(=O)Nc1ccc(Cl)cc1)C(=O)c1ccc(N2CCCC2=O)cc1	D1 antagonist -39
COc1ccc(C2c3c(oc4ccc(F)cc4c3=O)C(=O)N2Cc2ccc3c(c2)OCO3)cc1 (centres undefined)	none (no result: DRD3 antagonist)
Cc1cc(C)cc(NC(=O)c2cc(S(=O)(=O)N3CCC(C)CC3)cn2C)c1	none (no result: DRD3 antagonist)
O=C(Nc1ccn(CCCNC2CCN(Cc3ccccc3)CC2)c(=O)n1)OCc1ccccc1	DRD3 antagonist -53 (no result: D1 antagonist, D1 ag, D1 potentiator)
